Test results reported in PubChem BioAssay AID588795 (National Center for Advancing Translational Sciences (NCATS), 2011).
Hit rate of the full screen: of about 390,000 compounds, about 1,400 (0.36%) were called active. Inconclusive results (about 2%) are left out. The call rests on the fitted dose curve; in most records, active means well fitted inhibition curve with a large enough effect; inconclusive means small, poorly fitted or top-dose-only effect; inactive means no such curve, though single readings can be large or run the other way. What follows is part of a selection rich in actives, with near analogues and random picks from the rest.

target: Flap endonuclease 1 (Homo sapiens) (UniProt P39748); experiment: qHTS Assay for the Inhibitors of Human Flap endonuclease 1 (FEN1).; further: nearly all actives have a fitted effect of over 65% in size; conditions: Recombinant FEN1 flap cleavage, fluorescence, 15 min; series mostly up to 114 µM; activity change, negative = inhibition: at the top concentration
Sequence (P39748 whole entry, looked up, the tested form may be a part): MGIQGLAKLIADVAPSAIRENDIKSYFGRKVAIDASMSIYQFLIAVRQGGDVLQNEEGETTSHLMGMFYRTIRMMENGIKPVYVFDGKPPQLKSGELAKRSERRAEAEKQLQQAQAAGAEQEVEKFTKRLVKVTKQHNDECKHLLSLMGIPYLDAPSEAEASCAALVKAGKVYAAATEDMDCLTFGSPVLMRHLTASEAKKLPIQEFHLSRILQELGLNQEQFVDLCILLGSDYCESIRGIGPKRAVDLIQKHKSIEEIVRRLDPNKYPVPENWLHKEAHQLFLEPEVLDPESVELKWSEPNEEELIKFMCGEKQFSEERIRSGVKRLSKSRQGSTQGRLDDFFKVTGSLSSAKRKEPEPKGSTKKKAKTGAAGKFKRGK
From the text: The major human flap endonuclease FEN1 is an efficient structure-specific enzyme that recognizes and cleaves a 5'-unannealed DNA flap. It belongs to the RAD2 family nucleases, which are involved in DNA metabolism and are highly conserved in prokaryotes and eukaryotes. FEN1 is a key enzyme in DNA replication, repair and maintenance of genomic stability. 5'-flap removal by FEN1 is critical for Okazaki fragment processing during lagging strand DNA synthesis, long-patch base excision repair (LP BER), and regulating or facilitating recombination events. […] Deletion of the yeast FEN1 gene, i.e. rad27, results in an increased frequency of short DNA (3-32 bp) repeats, micro- and mini-satellite formation, trinucleotide repeat expansion, spontaneous recombination events, and a severe growth defect in association with cell cycle arrest in late S/G2 phase. […] Cells from fen1-/- blastocysts show increased apoptotic cell death after ionizing radiation treatment, and chicken cells lacking the fen1 gene are hypersensitive to DNA alkylating agents, e.g. methylmethane sulfonate (MMS) and N-methyl-N'-nitro-N-nitrosoguanidine (MNNG), as well as hydrogen peroxide.
NIH Chemical Genomics Center [NCGC]
NIH Molecular Libraries Probe Centers Network [MLPCN]
Assay Submitter (PI): David Wilson, National Institute of Aging
Three uL of reagents (buffer in column 3 and 4 as negative control and 10 nM FEN1 in columns 1, 2, and 5-48) were dispensed into 1,536-well black solid-bottomed plate. Compounds (23 nL) were transferred via Kalypsys pin tool equipped with 1536-pin array (10 nL slotted pins, V&P Scientific, San Diego, CA). The plates were then incubated for 15 min at room temperature, and 1 uL substrate (50 nM final concentration) were added to start the reaction read twice at 0 min read and 15 min on ViewLux reader. Throughout the screen, reagent bottle and all liquid lines were chilled and made light-tight to minimize reagent degradation. All screening operations were performed on a fully integrated robotic system (Kalypsys, San Diego, CA) containing one RX-130 and two RX-90 anthropomorphic robotic arms (Staubli, Duncan, SC). Library plates were screened starting from the lowest and proceeding to the highest concentration, and a "double-dipping" step of the highest concentration was required to access higher concentrations of compounds. Vehicle-only plates, with DMSO being pin-transferred to the entire column 5-48 compound area, were inserted uniformly at the beginning and the end of each library in order to monitor for and record any shifts in the background, which can be affected by reagent dispensers or loss in enzyme activity overtime. Screening data was corrected, normalized, and concentration-effect relationships were derived by using publicly-available curve fitting algorithms developed in-house (http://ncgc.nih.gov/pub/openhts). A four parameter Hill equation was fitted to the concentration-response data by minimizing the residual error between the modeled and observed responses.
On the % scale 0 is the no-effect control and ±100 the full control effect; potency means the concentration at half of the fitted maximal effect.

Row | SMILES | Potency | activity change, negative = inhibition
1 | Cc1cc(C)c2c(c1)NP(=S)(c1ccccc1)N2 (stereo not given) |  | 4.1% (inactive)
2 | N#Cc1c(Cl)c(Cl)c(Cl)c(C#N)c1Cl |  | -1.6% (inactive)
3 | CCC(C)(O)C(=O)OC1C(=O)OC2CC3C(C)=CC(=O)C(O)C3(C)C3C4(O)OCC23C1C(C)C4O (stereo not given) |  | 2.84% (inactive)
4 | COC1C(O)C(C)OC(OC2CCC3(C=O)C(CCC4C3CCC3(C)C(C5=CC(=O)OC5)CCC43O)C2)C1O (stereo not given) |  | 0.394% (inactive)
5 | CCC(=O)OC(Cc1ccccc1)(c1ccccc1)C(C)CN(C)C (stereo not given) |  | -8.26% (inactive)
6 | O=C(c1ccccc1[N+](=O)[O-])N1CCC2(CC1)OCCO2 |  | -1.26% (inactive)
7 | CCOC(=O)CC(SP1(=S)OCC2(CCCCO2)C(C2CCCCO2)O1)C(=O)OCC (stereo not given) |  | -27.9% (inactive)
8 | CC1C(=O)OC2CCN3CC=C(COC(=O)C(C)(O)C1(C)O)C23 (stereo not given) |  | 18.1% (inactive)
9 | O=C(O)/C=C/c1ccc2c(c1)OCO2 |  | 39.2% (inactive)
10 | COc1ccc2c(c1)NP(=S)(c1ccccc1)N2 (stereo not given) |  | -3.42% (inactive)
11 | CC12CCC(O)CC1CCC1C2CCC2(C)C(C(=O)CC(O)C(F)(F)F)CCC12 (stereo not given) |  | -6.23% (inactive)
12 | CC(=O)OC1C2(CC3N4C(=O)C5(CO)SSC4(CC31O)C(=O)N5C)OC(C)C(C)(C)C2=O (stereo not given) |  | 0.834% (inactive)
13 | c1ccc2c(c1)[I+]c1ccccc1-2 | 50.1 µM (active) | 
14 | C[C@]12CCC3C(CC[C@H]4[C@H](O)[C@H](O)CC[C@]34C)C1CCC2=O (stereo not given in full) |  | -5.27% (inactive)
15 | COc1ccc(CN2C(=O)NC(=O)/C(=C\c3ccc(OC)c(OC)c3OC)C2=O)cc1 |  | -6.59% (inactive)
16 | COc1cc([C@@H]2c3cc4c(cc3[C@H](OC(C)=O)[C@H]3COC(=O)[C@H]23)OCO4)cc(OC)c1OC |  | 0.697% (inactive)
17 | O=P1(Oc2ccccc2)CC(O)C(O)C(COCc2ccccc2)O1 (stereo not given) |  | -2.48% (inactive)
18 | COc1cccc(N2C(=O)NC(=O)/C(=C\c3ccc([N+](=O)[O-])s3)C2=O)c1 | 39.8 µM (active) | 
19 | CO[C@H]1[C@@H](O)[C@@H](C)O[C@H](O[C@H]2[C@H](Oc3cccc4c(O)c5c(=O)oc6ccc(C)c7c(=O)oc(c34)c5c67)O[C@H](C)[C@H](O)[C@@H]2O)[C@@H]1O | 10 µM (active) | 
20 | O=C(O)c1cc[c]([Sb](=[O])([OH])[OH])cc1[N+](=O)[O-] | 1.41 µM (active) | 
